Test results: PubChem BioAssay (NCATS)
Inconclusive results are not listed. Where a call stands in place of a potency, no number is given. Calls of active or inactive are those of the source. Calls follow the shape of the dose curve; as a rule, active = well fitted cell-killing curve with a large enough effect; inconclusive = small, poorly fitted or top-dose-only effect; inactive = flat fitted curve, though single readings scatter.

Experiment: Cell Viability - LYMP2-019 (AID 973);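 also: cells exposed to compound for 24 h at 37 °C; nearly all actives have a fitted effect of over 55% in size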
Details: LYMP2-019 lymphoblastoid cell line viability; series mostly up to 92.2 µM
Text: NIH Chemical Genomics Center [NCGC]
NIH Molecular Libraries Screening Centers Network [MLSCN]
National Institutes of Environmental Health Sciences [NIEHS]
National Toxicology Program [NTP]
We have developed a 1536-well cell-based assay for quantitative high throughput screening (qHTS) against a number of cell lines to determine in vitro cytotoxicity of small molecules. This particular assay uses a human lymphoblastoid cell line (LYMP2-019) purchased from Coriell Institute for Medical Research.
NCGC Assay Protocol Summary:
The CellTiter-Glo luminescent cell viability assay (Promega) is a homogeneous method to measure the number of viable cells in culture. The end point readout of this assay is based on quantitation of intracellular ATP, an indicator of metabolic activity, using the luciferase reaction. Luciferase catalyzes the oxidation of beetle Luciferin to oxyluciferin and light in the presence of ATP. The luminescent signal is proportional to amount of ATP present.
Using the CellTiter-Glo luminescent cell viability assay, the amount of cellular ATP was measured in the lymphoblastoid cell line with complete culture medium following compound treatment for 24 hours. The assay was performed in opaque white Kalypsys 1536-well plates. In the screen, tetraoctylammonium bromide was used as positive control. Library compounds were measured for their ability to cause acute toxicity in the cell line, as reflected by a decrease in intracellular ATP levels, in a concentration-dependent manner. […] AC50 values were determined from concentration-response data modeled with the standard Hill equation.
qHTS protocol for CellTiter Glo lymphoblastoid cellular assay
[Step] [Parameter] [Value] [Description]
1. Reagent; 5 uL; 2500 lymphoblastoid cells/well
2. Time; 5 hr; 37 C incubation
4. Controls; 23 nL; Tetraoctylammonium bromide 6.4pM to 92 uM
5. Time; 24 hr; 37 C incubation
6. Reagent; 5 uL; CellTiter Glo reagent
7. Time; 30 min; Room Temperature
8. Detection; Luminescence; Viewlux plate reader
Keywords: cell viability, cytotoxicity, lymphoblastoid cell line, luminescence, NTPHTS, NTPHTS_NCGC, NIEHS, DSSTox, MLSMR, MLSCN, NIH Roadmap, qHTS, NCGC

| Structure (SMILES) | Potency |
| --- | --- |
| Oc1cc(Cl)ccc1Cl | inactive |
| CCOC(=O)C1OC1(C)c1ccccc1 (stereo not given) | inactive |
| Clc1ccc(C(Cl)(Cl)Cl)cc1Cl | inactive |
| CC(C)[N+](=O)[O-] | inactive |
| CCCCCOC(=O)c1ccccc1C(=O)OCCCCC | inactive |
| C=CCBr | inactive |
| CCCN(CCC)c1c([N+](=O)[O-])cc(C(F)(F)F)cc1[N+](=O)[O-] | inactive |
| C=CCCC#N | inactive |
| O=C(Cl)c1ccccc1F | inactive |
| CCSC(=O)N1CCCCCC1 | inactive |
| CCOP(=O)(OCC)OCC | inactive |
| CC(C)CON=O | inactive |
| CSSC | inactive |
| [N-]=[N+]=[N-] | inactive |
| N#CC(Cl)(Cl)Cl | inactive |
| C[N+](=O)[O-] | inactive |
| Oc1cccc(Cl)c1 | inactive |
| N#CCCCCC#N | inactive |
| Oc1ccc(Cl)c(Cl)c1Cl | inactive |
| ClCCBr | inactive |

| Structure (SMILES) | Potency |
| --- | --- |
| OCCOCCO | inactive |
| Nc1ccc(-c2ccc(N)c(Cl)c2)cc1Cl | inactive |
| COc1ccccc1N | inactive |
| ClCC(Cl)Cl | inactive |
| c1ccc(N=NNc2ccccc2)cc1 | inactive |
| CC(C)(OOC(C)(C)c1ccccc1)c1ccccc1 | inactive |
| ClCC(Br)CBr (stereo not given) | inactive |
| CC(C)(Cl)Cl | inactive |
| Cc1ccc(N)cc1Cl | inactive |
| ClCC(Cl)CCl | inactive |
| O=C(O)C(Cl)Br (stereo not given) | inactive |
| CC12CC1(C)C(=O)N(c1cc(Cl)cc(Cl)c1)C2=O (stereo not given) | inactive |
| C/C=C/CC#N | inactive |
| Cc1ccc(N)cc1N | inactive |
| S=c1[nH]c2ccccc2[nH]1 | inactive |
| Clc1cccc(Cl)c1Cl | inactive |
| C=CCCl | inactive |
| [O-][Cl+]O | inactive |
| CCCCC(=O)Cl | inactive |
| C/C=C/C=O | inactive |
